# FMDV inh: High Throughput Screening for Foot and Mouth Disease Virus Antivirals; 410,000 compounds, 1.2% hits; FMDV antiviral cell-based qHTS; Potency, µM (highest dose often 57.9 µM), for inactives: at the highest dose activity change, negative = inhibition, actives largely listed as inhibitors; AID 1159524, 2015; calls by dose curve; tested in HEK293T cells; also: read-out not given here; potency is read from the fitted curve at half-maximal effect; nearly all actives have a fitted effect of over 45% in size
# MARV entry inh: qHTS for inhibitors of binding or entry into cells for Marburg Virus | Marburg virus pseudotyped entry inhibition, cell reporter | Potency, µM (series often up to 37.8 µM), for inactives: at the top dose activity change, negative = inhibition, actives largely listed as inhibitors | 300,000 compounds, 1.8% hits; calls by dose curve; tested in HEK293 cells; also: potency is read from the fitted curve at half-maximal effect
# Lassa entry inh: qHTS for Inhibitors of binding or entry into cells for Lassa Virus; Lassa virus pseudotype entry inhibition, cell reporter; Potency, µM (doses to about 37.9 µM), without a hit: at the highest dose activity change, negative = inhibition, usual class: inhibitors; 300,000 compounds, 1.2% hits; calls by dose curve; tested in HEK293 cells; also: potency is read from the fitted curve at half-maximal effect; nearly all actives have a fitted effect of over 50% in size
# HCV inhibitor: qHTS Assay for Inhibitors of Hepatitis C Virus (HCV); Potency, µM (titrated, usually from 41.8 µM), inactives show top-dose activity change, negative = inhibition, actives largely listed as inhibitors; Huh7.5.1 HCVcc-Cre infection, luciferase reporter, 44 h; AID 651820, 2012; 340,000 compounds, 3.4% hits; active = well fitted inhibition curve with a large enough effect; inconclusive = small, poorly fitted or top-dose-only effect, or another doubt; inactive = no such curve, though single readings can be large or run the other way; also: potency is read from the fitted curve at half-maximal effect
#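 After 44 h co-culture of compound, cells and HCVcc-Cre (~0.5 moi), substrate is added for 15 min at room temperature and luciferase measured over 15 sec. Cells were seeded at 1,000/well and pre-cultured 4 h.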
# HCMV inh: qHTS Assay for inhibitors of the human cytomegalovirus (HCMV) | 410,000 compounds, 4.5% hits | activity change, negative = inhibition, % at 57.5 µM | HFF cells, HCMV-luciferase reporter, 72 h; active compounds read low; in the data active = activity change below about -60%; inconclusive = no clear call, values can overlap the other calls; inactive = above about -39%
#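 Two compound doses tested in HFFs infected with HCMV-luciferase, MOI 1 PFU/cell, 72 h at 37C. Lysate luminescence read with OneGlo; data normalized against buffer-only and 10uM Salinomycin inhibitor controls.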
# * = called active by the depositor; ? = inconclusive; . = no result given; ! = not confirmed by another sample; [ ] = remark or other dose. The list is not random: actives were taken first. Their share in the collection is about 7.9%. % is scaled to controls: 0 for no effect and ±100 for the full control effect.
SMILES,FMDV inh,MARV entry inh,Lassa entry inh,HCV inhibitor,HCMV inh
Cc1ccc2c(c1)nnn2C1CCN(CC(=O)c2ccc(Cl)cc2)CC1,20%,3%[46.1 µM],6%,-18%,-16
COc1ccc(C(=O)Cn2c(NCCCl)nc3ccccc32)cc1,-2%,.,.,-11%,-11
Cc1ccc(CNc2ncnc3sc(C(=O)N4CCC[C@H]4C(N)=O)c(C)c23)o1,-13%,.,.,.,.
COc1ccc(C(=O)Nc2ccc(Cl)c(S(=O)(=O)N3CCOCC3)c2)cc1,25µM*,?,?,8.9µM*,-76*
CCCn1cc(SCC(=O)NCc2ccc3c(c2)OCO3)c2ccccc21,8%,.,.,?,-1
COC(=O)C(Nc1cc(OC)ccc1OC)(c1ccc(F)cc1)C(Nc1cc(OC)ccc1OC)c1ccc(Br)cc1 (stereo not given),.,.,.,.,-7
Fc1ccc(CNCCc2ccccc2F)cc1,-8%,-20%,14%,19%,-5
Cc1oc2ccc(O)c(CN(C)Cc3ccccc3)c2c1C(=O)Nc1cccc(C(F)(F)F)c1,?,?,?,.,-79*
O=C(NCc1ccco1)C1CCN(C(=O)c2cc3sccc3n2Cc2ccc(Cl)cc2)CC1,.,12µM*!,?,?,.
COc1ccc(OC[C@H]2CN3[C@H](c4ccc(Br)cc4)[C@H](C)CC[C@H]3C(=O)O2)cc1,.,-7%[14.2 µM],.,.,.
Cc1cc(-c2ccccc2)nc(N2CCC(C(=O)NCc3ccccc3Cl)CC2)n1,.,.,.,3%,.
CCOC(=O)c1ccccc1NC(=O)c1sc2ncn(Cc3cccc(F)c3)c(=O)c2c1C,-5%,.,12%[46.1 µM],.,22
CCSc1ccc(C(=O)Nc2ccc(Br)cn2)cc1[N+](=O)[O-],-4%,.,.,?,-7
Cc1cn(S(=O)(=O)c2ccc(F)c(Cl)c2)cn1,-12%,-6%[46.1 µM],-18%[46.1 µM],.,7
Cc1cnc(-n2ncc(C(=O)N(C)C3CCOC3)c2C)nc1-c1ccc(F)cc1 (stereo not given),26%,.,.,.,.
CC(C)C(=O)Nc1ncc(Cc2cccc(Cl)c2)s1,-20%,?,-35%,-9%,-69*
CC(C)c1ccc(NC(=O)c2cc(S(=O)(=O)NCc3ccccc3Cl)ccc2F)cc1,7%,.,?,.,-82*
CC1Cc2ccccc2N1S(=O)(=O)c1cccc(C(=O)N2CCCCC2)c1 (stereo not given),17%,?,-30%,-22%,-9
O=C(N/N=C/c1ccco1)C1CC1c1ccccc1 (stereo not given),5%,27%,18µM*,?,-17
CCOC(=O)CN1C(=O)[C@@]2(C[C@@H](C)C[C@@H](C)O2)c2ccccc21,.,-18%[14.2 µM],.,.,.
Oc1ccc(C=NNc2nc3ccccc3s2)c(O)c1,13%,?,?,?,-63*
O=c1[nH]c2cc3c(cc2cc1C(c1nnnn1C1CCCCC1)N1CCSCC1)OCCO3 (stereo not given),24%,?,?,10%,-107*
CCN1CCN(C(c2ccc(C(F)(F)F)cc2)c2ccc3cccnc3c2O)CC1 (stereo not given),?,?,?,7.1µM*,-85*
COc1ccc(S(=O)(=O)N(CC(=O)N2CCN(c3ccccc3)CC2)c2ccccc2)cc1,-22%,0%,?,?,2
CC1(c2nnc(-c3ccccc3)o2)CC(c2ccc([N+](=O)[O-])cc2)=NO1 (stereo not given),-11%,.,.,?,-68*
SMILES,FMDV inh,MARV entry inh,Lassa entry inh,HCV inhibitor,HCMV inh
CCS(=O)(=O)Nc1cc(C(=O)N2CCC[C@H]2CO)c2c(c1)nc(-c1ccccc1)n2C,3%,.,.,.,.
CCCSc1nsc(NC(=O)CCC)n1,3%,?,?,-6%,-103*
O=C(NCCCN1CCCCC1)C1CCN(S(=O)(=O)N2CCC3(CC2)OCCO3)CC1,-15%,3%[46.1 µM],3%[46.1 µM],20%,-6
Cc1ccc(C2(C)NC(=O)N(CC(=O)Nc3nc(-c4ccccn4)cs3)C2=O)cc1 (stereo not given),-20%,-29%,?,6.3µM*,-36
Cc1nc2ccccc2c2oc(C(=O)NCC3COc4ccccc4O3)cc12 (stereo not given),?,?,21µM*,10µM*,?
CCOC(=O)/C(C#N)=C\c1cccnc1,-5%,?,?,9%,-34
CC(=O)N(/N=C1\Sc2ccccc2C1=O)c1ccc(C)cc1C,?,?,10µM*,4%,-86*
O=C(CSc1nc2ccc(Nc3nc(N4CCOCC4)nc(N4CCOCC4)n3)cc2s1)Nc1ccccc1F,-18%,.,.,?,-97*
NC(=S)n1[nH]c(-c2ccc([N+](=O)[O-])cc2)c(N=Nc2cccc(Cl)c2)c1=O,?,?,?,13µM*,-101*

# Screening results: PubChem BioAssay, National Center for Advancing Translational Sciences (NCATS)
